Measurements reported in PubChem BioAssay (EPA / NIEHS).
Values joined by “and” are separate entries in the source; they are usually repeats but may differ in a detail not shown here. Identical values can stand only once. A structure can be active in one record and inactive in another. Active and inactive are the calls of the source. How the source made its calls: active means hit-call score of the fitted dose curve at least 0.9, where 1 is the maximum; inactive means score below 0.9.

These compounds were tested on urokinase Plasminogen Activator (uPA), PLAU (gene 5328) (assay: BSK_BF4T_uPA: BioMAP Diversity Plus: BF4T Assay for urokinase Plasminogen Activator (uPA) Biomarker Activity (AID 2284275)). Conditions: primary human bronchial epithelial cells with fibroblasts.
Experimental: BSK_BF4T is a cell-based, multiplexed-readout assay that uses bronchial epithelial cells and dermal fibroblasts, a human vascular primary cell, with measurements taken at 24 hours after chemical dosing in a microplate: 96-well plate.BSK_BF4TA is an assay component measured in the BSK_BF4T assay. It measures uPA antibody related to regulation of gene expression using ELISA technology.Data from the assay component BSK_BF4TA was analyzed at the endpoint, BSK_BF4TA, in the positive analysis fitting direction relative to DMSO as the negative control and baseline of activity. Using a type of binding reporter, gain or loss-of-signal activity can be used to understand protein changes. To generalize the intended target to other relatable targets, this assay endpoint is annotated to the 'protease' intended target family, where the subfamily is 'serine protease'.
The levels of cell surface (or secreted, indicated by the prefix "s") biomarker endpoints were measured by ELISA. Overt cytotoxicity to cells in confluent adherent cultures (all systems other than the BT system) was assessed by measuring total protein levels using sulforhodamine B (SRB) staining in parallel cultures at the time of biomarker measurements, indicated as SRB endpoints. For proliferation assays for adherent cell types, individual cell types are cultured at sub-confluence and relative cell numbers quantified by SRB staining at time points optimized for each system (48 h: 3C and CASM3C systems; 72 h: BT and HDF3CGF systems; 96 h: SAg system). SRB was performed by staining cells with 0.1% SRB after fixation with 10% TCA and reading wells at 560 nm.Viability and proliferation of PBMC (T cells) was quantified by Alamar Blue reduction for the SAg and BT systems. For PBMC viability (referred to as PBMC Cytotoxicity within the assay endpoint names), cells were plated (75,000/well in a 96-well plate) and then chemical samples added for 1 h before addition of activators, SEB and TSST-1 (20 ng/mL final concentration each). Cells were incubated for 90 h. Then, Alamar Blue (20 uL/well) (Invitrogen, Cat DAL1100) was added for 6 h, and the plates were read with a fluorescence microplate reader at 546/580 nm (excitation/emission). For PBMC proliferation, cells were plated and activated as above but incubated for only 16 h prior to addition of Alamar Blue. Plates were read after 6 h.

Q: Which outcome does the source give for `OCC(F)(F)C(F)(F)C(F)(F)C(F)(F)C(F)(F)C(F)(F)F` here?
A: The outcome was “inactive”.

Q: With `CC(C)(C)C(=O)CC(=O)C(F)(F)C(F)(F)C(F)(F)F` as the compound, how does the outcome read?
A: The outcome was “inactive”.

Q: How did the outcome turn out when `FC(F)(F)C(F)(F)C(F)(F)C(F)(F)C(F)(F)C(F)(F)C(F)(F)C(F)(F)CCS` was run?
A: Its outcome is “inactive”.

Q: `FC(F)(F)C(F)(F)C(F)(F)C(F)(F)C(F)(F)C(F)(F)C(F)(F)C(F)(F)F` was tested. Which outcome did it give?
A: Its outcome is “inactive”.

Q: How did the outcome turn out when `C=CC(F)(F)C(F)(F)C(F)(F)C(F)(F)C(F)(F)C(F)(F)C(F)(F)C(F)(F)C=C` was run?
A: The outcome was “inactive”.

Q: How did the outcome turn out when `C=C(C)C(=O)OCCC(F)(F)C(F)(F)C(F)(F)C(F)(F)C(F)(C(F)(F)F)C(F)(F)F` was run?
A: Its outcome is “inactive”.

Q: How did the AC50 turn out when `O=C(O)C(F)(F)C(F)(F)C(F)(F)C(F)(F)C(F)(F)C(F)(F)C(F)(F)C(F)(F)C(F)(F)C(F)F` was run?
A: Its AC50 is 41.3 µM (active) and 17.5 µM (active).

Q: Which outcome does the source give for `FC(F)(F)C(F)(F)CNCC(F)(F)C(F)(F)F` here?
A: Its outcome is “inactive”.

Q: Which AC50 does the source give for `OCCCC(F)(F)C(F)(F)C(F)(F)C(F)(F)C(F)(F)C(F)(F)C(F)(F)F` here?
A: Its AC50 is 47.8 µM (active) and 45.7 µM (active).

Q: Which outcome does the source give for `C=C(C)C(=O)OCC(F)(F)C(F)(F)C(F)(F)F` here?
A: Its outcome is “inactive”.

Q: Which outcome does the source give for `FC(F)(Br)C(F)(F)C(F)(F)C(F)(F)C(F)(F)C(F)(F)Br` here?
A: The outcome was “inactive”.

Q: `FC(F)(I)C(F)(F)C(F)(F)C(F)(F)I` was tested. Which AC50 did it give?
A: The AC50 was 49.9 µM (active) and 53.8 µM (active) and 46.2 µM (active).

Q: For `O=C(O)C(F)(F)C(F)(F)C(F)(F)C(F)(F)C(F)(F)C(F)(F)C(F)(F)C(F)(F)C(F)(F)C(F)(F)C(F)(F)C(F)(F)C(F)(F)F`, which outcome is on record?
A: Its outcome is “inactive”.

Q: With `FC(F)(F)C(F)(F)C(F)(F)C(F)(F)C(F)(F)C(F)(F)C(F)(F)I` as the compound, how does the outcome read?
A: Its outcome is “inactive”.

Q: Which outcome does the source give for `O=C(O)C(F)(OC(F)(F)C(F)(OC(F)(F)C(F)(OC(F)(F)C(F)(F)C(F)(F)F)C(F)(F)F)C(F)(F)F)C(F)(F)F` (stereo not given) here?
A: Its outcome is “inactive”.

Q: Which outcome does the source give for `OCCCC(F)(F)C(F)(F)C(F)(F)F` here?
A: Its outcome is “inactive”.

Q: With `C=CC(=O)OCC(F)(F)C(F)(F)C(F)(F)C(F)(F)C(F)(F)C(F)(F)C(F)(F)F` as the compound, how does the outcome read?
A: Its outcome is “inactive”.

Q: How did the outcome turn out when `N=C(N)C(F)(F)C(F)(F)C(F)(F)C(F)(F)C(F)(F)C(F)(F)C(F)(F)F` was run?
A: Its outcome is “inactive”.

Q: For `FC(F)(F)C(F)(F)C(F)(F)CI`, which outcome is on record?
A: The outcome was “inactive”.

Q: How did the outcome turn out when `OCC(F)(F)C(F)(F)C(F)(F)F` was run?
A: The outcome was “inactive”.

Q: With `O=C(O)C(F)(F)C(F)(F)C(F)F` as the compound, how does the outcome read?
A: Its outcome is “inactive”.

Q: How did the outcome turn out when `C=CC(F)(F)C(F)(F)C(F)(F)C(F)(F)C(F)(F)C(F)(F)C(F)(F)C(F)(F)F` was run?
A: The outcome was “inactive”.

Q: How did the outcome turn out when `CCO[Si](CCC(F)(F)C(F)(F)C(F)(F)C(F)(F)C(F)(F)C(F)(F)F)(OCC)OCC` was run?
A: Its outcome is “inactive”.

Q: With `O=C(O)C(F)(F)C(F)(F)C(F)(F)C(F)(F)C(F)(F)C(F)(F)C(F)(F)C(F)(F)C(F)(F)C(F)(F)C(F)(F)C(F)(F)F` as the compound, how does the outcome read?
A: The outcome was “inactive”.

Q: With `C=C(C)C(=O)OCC(F)(F)C(F)(F)C(F)(F)C(F)(F)C(F)(F)C(F)(F)C(F)(F)F` as the compound, how does the outcome read?
A: Its outcome is “inactive”.

Q: With `O=P(O)(O)OCCC(F)(F)C(F)(F)C(F)(F)C(F)(F)C(F)(F)C(F)(F)F` as the compound, how does the outcome read?
A: Its outcome is “inactive”.

Q: Which outcome does the source give for `COC(=O)CCC(F)(F)C(F)(F)C(F)(F)C(F)(F)F` here?
A: Its outcome is “inactive”.

Q: `O=C(O)C(F)(OC(F)(F)C(F)(OC(F)(F)C(F)(F)C(F)(F)F)C(F)(F)F)C(F)(F)F` (stereo not given) was tested. Which outcome did it give?
A: The outcome was “inactive”.

Q: Which outcome does the source give for `FC(F)(F)C(F)(F)C(F)(F)C(F)(F)C(F)(F)CCI` here?
A: The outcome was “inactive”.

Q: For `O=C(CC(=O)C(F)(F)C(F)(F)F)C(F)(F)F`, which outcome is on record?
A: Its outcome is “inactive”.

Q: With `O=C(Cl)C(F)(F)C(F)(F)C(F)(F)C(F)(F)C(F)(F)C(F)(F)C(F)(F)C(F)(F)F` as the compound, how does the AC50 read?
A: The AC50 was 46 µM (active) and 48 µM (active) and 44.8 µM (active).

Q: With `FC(F)(F)C(F)(F)C(F)(F)C(F)(F)C(F)(F)C(F)(F)C(F)(F)Br` as the compound, how does the outcome read?
A: The outcome was “inactive”.

Q: `FC(F)(F)C(F)(F)C(F)(F)C(F)(F)CCI` was tested. Which outcome did it give?
A: Its outcome is “inactive”.

Q: For `C=CC(=O)OCC(F)(F)C(F)(F)C(F)(F)C(F)(F)COC(=O)C=C`, which outcome is on record?
A: Its outcome is “inactive”.

Q: What about the AC50 of the same compound?
A: The AC50 was 30 µM (active).

Q: For `O=C(O)C(F)(F)C(F)(F)C(F)(F)C(F)(F)F`, which outcome is on record?
A: Its outcome is “inactive”.

Q: For `Cc1ccc(S(=O)(=O)OCC(F)(F)C(F)(F)C(F)(F)C(F)(F)C(F)(F)C(F)F)cc1`, which outcome is on record?
A: The outcome was “inactive”.

Q: For `FC(F)(F)C(F)(F)C(F)(F)N(C(F)(F)C(F)(F)C(F)(F)F)C(F)(F)C(F)(F)C(F)(F)F`, which outcome is on record?
A: The outcome was “inactive”.

Q: For `NC(=O)C(F)(F)C(F)(F)C(F)(F)C(F)(F)F`, which outcome is on record?
A: Its outcome is “inactive”.

Q: With `OCC(F)(F)C(F)(F)C(F)(F)C(F)(F)C(F)(F)C(F)F` as the compound, how does the outcome read?
A: The outcome was “inactive”.
